Data from PubChem BioAssay AID485317 (Broad Institute, 2010).
Out of some 290,000 compounds screened, about 11,000 (3.8%) were called active. The sample holds actives, similar compounds and a random draw of the others, so the mix is not that of the screen.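 How the source made its calls: active means mean replicate inhibition above about 79%, with every replicate also reaching it (limit read from the data); inconclusive means only one of the two criteria met; inactive means mean below limit and not every replicate reaching it.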

Each compound was assayed against FAD-linked sulfhydryl oxidase ALR (Homo sapiens) (UniProt P55789) (assay: ALR-catalysed DTT oxidation blockers – biochemical, H2O2 detection, HRP-luminol luminescence, single point, primary screen (AID 485317)). Details: purified ALR, active compounds read high, concentration not given here.
Chain of FAD-linked sulfhydryl oxidase ALR (Homo sapiens) (P55789 whole entry, looked up): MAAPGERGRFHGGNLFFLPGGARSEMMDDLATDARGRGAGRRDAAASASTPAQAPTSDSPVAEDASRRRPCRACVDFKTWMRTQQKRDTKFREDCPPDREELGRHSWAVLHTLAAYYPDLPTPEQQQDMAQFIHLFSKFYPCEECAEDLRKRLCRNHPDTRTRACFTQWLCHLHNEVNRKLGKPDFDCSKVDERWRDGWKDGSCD
`CCCCN(C(=O)C1=NN(c2cc(C)ccc2C)C(=O)CC1)c1c(N)n(CCC)c(=O)[nH]c1=O` was tested, and the inhibition was 0.0423% (inactive). With `CCN(C(=O)CSc1cccc[n+]1[O-])c1ccccc1` the inhibition was -7.12% (inactive). `Cc1ccc(F)cc1NC(=O)CSCc1c(C)noc1C` was tested, and the inhibition was 9.91% (inactive). In the case of `CC1(C)O[C@@H]2[C@H](O1)[C@@H](COS(=O)(=O)O)O[C@H]2n1ccc(=O)[nH]c1=O`, the inhibition is reported as -0.754% (inactive). For `O=C(C[C@@H]1C/C=C\CCC(=O)OC[C@@H]2CCCN2C1=O)NCCO`, the inhibition was 2.95% (inactive). With `CC(=O)Nc1ccc(NC(=O)CSc2ncnc3c2cnn3Cc2ccccc2)cc1` the inhibition was -9.78% (inactive). `O=c1c2c(nc3n1CCCCC3)sc1c(O)cccc12` was tested, and the inhibition was 94.5% (active). `O=C(c1cn(-c2ccccc2)nc1-c1cccnc1)N1CCN(S(=O)(=O)c2ccccc2F)CC1` was tested, and the inhibition was -0.713% (inactive). For `CCN(C(=O)COC(=O)C1CCN(S(=O)(=O)c2ccc(C)c(C)c2)CC1)C1CCS(=O)(=O)C1` (configuration not stated), the inhibition was -10.6% (inactive). In the case of `CCN(CC(=O)Nc1c(F)cccc1F)C(=O)c1ccc(Sc2nncn2C)c([N+](=O)[O-])c1`, the inhibition is reported as -9.3% (inactive). In the case of `Cc1cccc2c(=O)n3c(nc12)CCCCC3`, the inhibition is reported as -3.58% (inactive). In the case of `CCC(CO)Oc1cc(NCc2ccccc2)c2ncn(C3CCCC3)c2c1` (configuration not stated), the inhibition is reported as 15.4% (inactive). In the case of `CCN(CC(=O)Nc1ccccc1C(F)(F)F)C(=O)C1CCN(C(=O)Nc2ccccc2)CC1`, the inhibition is reported as 8.41% (inactive). For `COc1ccc(C2=NN(C(=O)CSc3nnnn3C)C(c3ccco3)C2)cc1` (configuration not stated), the inhibition was 3.36% (inactive). `CCCCOC(=O)CCCc1ccc([N+](=O)[O-])cc1[N+](=O)[O-]` was tested, and the inhibition was -8.65% (inactive). `CCCCn1c(N)c(N(CCC(C)C)C(=O)CC2OC(=O)c3ccccc32)c(=O)[nH]c1=O` (configuration not stated) was tested, and the inhibition was -12.6% (inactive). With `COc1cccc(NC(=O)CC(c2ccc(OC(C)C)cc2)c2ccccc2OC)c1` (configuration not stated) the inhibition was 1.22% (inactive). `CCOC(=O)c1sc(NC(=O)CSc2n[nH]c(CC)n2)nc1C` was tested, and the inhibition was -1.87% (inactive). `O=C(/C=C(O)/C=C/c1ccc(O)cc1)/C=C/c1ccc(O)cc1` was tested, and the inhibition was -0.191% (inactive). `NS(=O)(=O)c1ccc(CCNC(=O)COC(=O)COc2cccc(C(F)(F)F)c2)cc1` was tested, and the inhibition was -3.46% (inactive). For `Cc1ccc(NC(=O)CSCC(=O)Nc2sccc2C#N)cc1`, the inhibition was 98.7% (active). For `COc1ccccc1-c1nnc(-c2ccc(F)cc2)o1`, the inhibition was 2.91% (inactive). With `C[C@@H]1CN([C@@H](C)CO)C(=O)c2cc(NC(=O)C3CC3)ccc2O[C@H]1CN(C)C` the inhibition was 1.71% (inactive). With `COc1ccccc1NC(=O)/C=C/C(=O)O` the inhibition was -9.66% (inactive). With `COc1ccc(N2CCN(C(=O)COC(=O)c3cccc(S(=O)(=O)Nc4ccccc4OC)c3)CC2)cc1` the inhibition was 1.72% (inactive). In the case of `COc1ccccc1C(=O)N1CCN=C1SCc1cccnc1`, the inhibition is reported as 96.4% (active). In the case of `CCOc1ccccc1NC(=O)CCc1nnc2ccc(NCc3ccco3)nn12`, the inhibition is reported as 1.12% (inactive). In the case of `Cc1ccc(Oc2ccc(N)cc2)cc1`, the inhibition is reported as 98.9% (active). With `COc1cc(-c2nn3c(-c4cccc(C)c4)nnc3s2)cc(OC)c1OC` the inhibition was 1.6% (inactive). For `COc1ccc(C(=O)NCC(=O)N/N=C/c2ccc([N+](=O)[O-])s2)cc1OC`, the inhibition was -29.5% (inactive). For `CCCCn1c(N)c(N(CC(C)C)C(=O)c2cnc(C)cn2)c(=O)[nH]c1=O`, the inhibition was -2.15% (inactive). With `COc1ccccc1N=Cc1c(O)c2ccccc2oc1=O` the inhibition was 0.366% (inactive). For `CC1Cc2ccccc2N1S(=O)(=O)c1cccc(C(=O)OCC(=O)N2CCOCC2)c1` (configuration not stated), the inhibition was 2.06% (inactive). With `COC(=O)c1[nH]c2ccc(Br)cc2c1NC(=O)Oc1ccccc1` the inhibition was 97.3% (active). `Cc1nc2nc(C)c(CCC(=O)N3CCN(c4ccccc4)CC3)c(C)n2n1` was tested, and the inhibition was 92.8% (active). In the case of `O=S(=O)(c1ccccc1)N(CC(O)CN1CCCCC1)c1ccccc1` (configuration not stated), the inhibition is reported as -3.01% (inactive). For `CC1CC(=O)Nc2ccccc2N1S(=O)(=O)c1cccs1` (configuration not stated), the inhibition was -4.3% (inactive). With `COc1ccccc1C(CNC(=O)c1ccc(C)c(S(=O)(=O)N2CCCCC2)c1)N(C)C` (configuration not stated) the inhibition was -5.4% (inactive). `CC1(C)O[C@@H]2[C@H](O1)[C@@H](COS(=O)(=O)O)O[C@H]2n1cnc2c(=O)[nH]cnc21` was tested, and the inhibition was -3.87% (inactive). With `O=C(O)c1n[nH]nc1-c1ccccc1` the inhibition was -0.621% (inactive). For `COc1ccc(-n2c(-c3ccc(OC)c(OC)c3)n[nH]c2=S)cc1`, the inhibition was 94% (active). For `CC(=N\NC(=O)c1cc(Br)ccc1O)/C(=N/O)C(=O)Nc1ccccc1`, the inhibition was 85.8% (active). `O=C(c1ccco1)N1CCN=C1SCc1cccc(Cl)c1` was tested, and the inhibition was 96.8% (active). With `C=CC[C@@H](CC(=O)NCCO)C(=O)N[C@H](C)COC(=O)[C@@H](CC=C)CC(=O)OC(C)(C)C` the inhibition was 4.16% (inactive). `Cc1ccccc1-n1c(SCC(=O)Nc2cccc3ccccc23)nc(O)cc1=O` was tested, and the inhibition was 59.8% (inactive). For `Cc1c(C(=O)N2CCCc3ccccc32)oc2ccccc12`, the inhibition was 1.77% (inactive). In the case of `CCOC(=O)c1[nH]c2ccc(OC)cc2c1NC(=O)CCN1CCN(Cc2ccccc2)CC1`, the inhibition is reported as 24.1% (inactive). With `COCCn1c(C)cc(C(=O)CN2c3cccc4cccc(c34)S2(=O)=O)c1C` the inhibition was -28.9% (inactive). For `CC(=O)NNc1cc(=O)c2c(=O)n(C)c(=O)n(C)c2[nH]1`, the inhibition was 90.2% (active). In the case of `Cn1c(SCC(=O)N/N=C/c2ccc(O)c(O)c2)nc2ccccc21`, the inhibition is reported as 98.9% (active). For `COc1ccccc1OCCCCCCN1CCN(C)CC1`, the inhibition was -12.6% (inactive). With `CCc1ccc(NC(=O)Cn2ncn3c(cc4ccccc43)c2=O)cc1` the inhibition was 3.26% (inactive). With `CC(C)(C)Cc1nnc(NC(=O)c2cc(-c3ccccc3)nc3ccccc23)s1` the inhibition was 3.63% (inactive). For `Cc1ccc(-c2csc(NC(=O)c3cnccn3)n2)cc1C`, the inhibition was -0.38% (inactive). With `COc1ccc(Br)cc1/C=N/n1c(C)nnc1C` the inhibition was -4.68% (inactive). With `COc1ccc(C2(c3ccc(OC)cc3)NC(=O)N(CC(=O)Nc3cc(C)on3)C2=O)cc1` the inhibition was -0.145% (inactive). For `Cc1ccc(S(=O)(=O)N(C)C)cc1NC(=O)CN1c2cccc3cccc(c23)S1(=O)=O`, the inhibition was -16.6% (inactive). `CCc1ccc2nc(Nc3ncc(C(C)=O)c(C)n3)nc(C)c2c1` was tested, and the inhibition was -4.9% (inactive). `CCOc1ccc(NC(=O)CN(C)C(=O)Cc2sc(C)nc2-c2ccc(F)cc2)cc1OCC` was tested, and the inhibition was -2.09% (inactive). `CCN(C(=O)COC(=O)Cc1c(F)cccc1Cl)c1c(N)n(Cc2ccccc2)c(=O)[nH]c1=O` was tested, and the inhibition was -2.58% (inactive). With `C[C@H](NC(=O)c1[nH]cnc1C(=O)Nc1nccs1)c1ccccc1` the inhibition was -11.7% (inactive). In the case of `C/C(=C/c1ccccc1)C(=O)N1CCN(c2ccccc2)CC1`, the inhibition is reported as 44% (inactive). For `C=CCC[C@H](Cc1ccc(F)cc1)C(=O)OC[C@@H](NC(=O)[C@@H](CC=C)CC(=O)N[C@H](CO)Cc1ccccc1)C(C)(C)C`, the inhibition was 2.91% (inactive). `COc1ccc(C(=O)OC(C)C(=O)NC2CCCC2)cc1S(=O)(=O)N1CCOCC1` (configuration not stated) was tested, and the inhibition was 0.414% (inactive). For `COc1ccc(S(=O)(=O)Nc2ccc3cn[nH]c3c2)cc1[N+](=O)[O-]`, the inhibition was -7.76% (inactive). `Cc1ccc(CNC(=O)CC(NC(=O)c2ccccc2)c2ccccc2)cc1` (configuration not stated) was tested, and the inhibition was 1.43% (inactive). With `CCOc1ccc(NC(=O)COc2ccc(C(=O)N3CCC(C(N)=O)CC3)cc2OC)cc1` the inhibition was -0.853% (inactive). For `O=C(Nc1cccc(S(=O)(=O)N2CCCCC2)c1)c1cncc(Br)c1`, the inhibition was -4.78% (inactive). `CCCCn1c(N)c(N(CCOC)C(=O)c2cccc(OCc3ccccc3)c2)c(=O)[nH]c1=O` was tested, and the inhibition was -0.129% (inactive). In the case of `O=C(CSc1nc2ccccc2s1)Nc1ccc(C(=O)O)cc1`, the inhibition is reported as -1.73% (inactive). With `COc1cccc2sc(NNC(=O)c3nc4ccccc4s3)nc12` the inhibition was 93.7% (active). In the case of `CC[n+]1cc(C)ccc1/C=C/c1ccc(N(C)C)cc1`, the inhibition is reported as 99.4% (active). In the case of `COc1ccc(OCC(=O)N2CCOCC2)cc1`, the inhibition is reported as -7.03% (inactive). For `Cc1onc(-c2ccccc2)c1C(=O)NNC(=S)NC(=O)c1ccc(F)cc1`, the inhibition was 93.4% (active). `COc1ccc(-c2c3c(=O)n(C)c(=O)n(C)c3cn2-c2cccc(OC)c2)cc1` was tested, and the inhibition was -5.98% (inactive). In the case of `O=C1COc2ccc(C(=O)CSc3ccc(Br)cc3)cc2N1`, the inhibition is reported as -4.57% (inactive). In the case of `CCOc1ccc(-n2c(SC(C)C(=O)OC)nc3c(c2=O)SCC3)cc1` (configuration not stated), the inhibition is reported as -1.69% (inactive). `C=CCC[C@H](Cc1ccc(F)cc1)C(=O)OC[C@@H](Cc1c[nH]c2ccccc12)NC(=O)[C@H](CC=C)CC(=O)N[C@H](CO)Cc1ccccc1` was tested, and the inhibition was 1.04% (inactive). For `Cc1ccc(S(=O)(=O)N2CCN(C)CC2)cc1`, the inhibition was -6.86% (inactive). In the case of `CC(=O)Nc1ccc(NC(=O)CSc2nnnn2C2CCCCC2)cc1`, the inhibition is reported as -20.6% (inactive). `COC(=O)c1cccc(NC(=O)CSc2nc(C)cc(=O)[nH]2)c1` was tested, and the inhibition was 98.5% (active). In the case of `Cc1ccc(NC(=O)COc2coc(CN3CCc4ccccc4C3)cc2=O)cc1Cl`, the inhibition is reported as -8.1% (inactive). In the case of `CCOc1ccc(C(=O)NCC(=O)N2CCN(c3ccc(C(F)(F)F)cn3)CC2)cc1`, the inhibition is reported as 1.77% (inactive). `CCn1c(SCC(=O)Nc2ccc(Br)cc2)nc2sc3c(c2c1=O)CCN(C)C3` was tested, and the inhibition was 99% (active). With `COc1cc(C(C)=O)ccc1OC(C)C(=O)Nc1ccc(S(=O)(=O)N2CCCC2)cc1` (configuration not stated) the inhibition was -9.52% (inactive). With `CC(C)(C)OC(=O)Nc1ccc([C@@H](NC(=O)OC(C)(C)C)C(=O)OC(C)(C)C)cc1` the inhibition was 2.09% (inactive). In the case of `CN(C(=O)CSc1nnc(-c2ccc3c(c2)OCO3)o1)C1CCS(=O)(=O)C1` (configuration not stated), the inhibition is reported as -1.02% (inactive).
